From PubChem BioAssay (Tox21) come the findings set out here.

Inconclusive results are not listed. A number with no mark means an inactive call. Calls of active or inactive are those of the source. Calls come from the whole dose curve; as a rule, active = well fitted cell-killing curve with a large enough effect in the repeat runs; inconclusive = weak or mixed curves; inactive = flat fitted curve, though single readings scatter.
% is set by controls: 0 for no effect and ±100 for the full control effect.

A short description of the experiment: qHTS RealTime-Glo MT Cell Viability Assay in HepG2 cells - 24 hour (AID 1224867). Note: nearly all actives have a fitted effect of over 50% in size. The conditions noted are these: RealTime-Glo luminescence; series mostly up to 76.8 µM. From the text:
U.S. Tox21 Program National Center for Advancing Translational Sciences [NCATS] NIH Chemical Genomics Center [NCGC] U.S. Environmental Protection Agency [EPA] National Institutes of Environmental Health Sciences [NIEHS] National Toxicology Program [NTP] U.S. Food and Drug Administration [FDA] Tox21 Assay Overview: Measure of cell viability is critical in the cell-base assay. Analysis of cell viability is necessary for the characterization of cell responses to cytotoxic drugs and environmental stress. A RealTime-Glo MT Cell Viability Assay to monitor cell viability in real time of continues cell culture during 40 hours of compound treatment was used to screen Tox21 10K library compounds in HepG2 cells. The RealTime-Glo MT Cell Viability Assay is a nonlytic, homogeneous, bioluminescent method to measure cell viability in real time using a simple, plate-based method. The assay involves adding NanoLuc luciferase and a cell-permeant prosubstrate to cells in culture. Viable cells reduce the proprietary prosubstrate to generate a substrate for NanoLuc luciferase. This substrate diffuses from cells into the surrounding culture medium, where it is rapidly used by the NanoLuc Enzyme to produce a luminescent signal. The signal correlates with the number of viable cells, making the assay well suited for cytotoxicity studies.
Tox21 Assay Protocol Summary: The mixture of HepG2 cell suspension and reagents were dispensed at 600cells/6 ul/well in 1536-well tissue culture treated black solid bottom plates using a Multidrop dispenser. After the assay plates were incubated at a 37 C/5% CO2 incubator for 5 hours, 23 nL of compounds dissolved in DMSO, positive and negative controls was transferred to the assay plate by a pintool work station. The plates were incubated at 37 C for 40 hours. The luminescence intensity were measured at 0h, 8h, 16h, 24h, 32h and 40h time points using ViewLux plate reader during compound treatment.
(qHTS replaces the single test concentration by a dilution series.)
Regarding `CCOC(=O)c1ncn2c1CN(C)C(=O)c1cc(F)ccc1-2`, the compound was called inactive.
On to `COC(=O)CCCCCCCC(=O)OC`, for which the compound was called inactive.
Consider `CC(C)(C)NC(N)=O`, for which the outcome was inactive.
As to `Nc1ccc([N+](=O)[O-])c(N)c1`, the compound was classed as inactive.
Turning to `BrCCCCCBr`, the result was inactive.
For the compound `NCCN1CCOCC1`, the call was inactive.
For `Oc1cn2c(n1)Nc1ccc(Cl)c(Cl)c1C2`, the activity change, negative = cytotoxicity was -0.765% [at 15.8 µM].
As for `Cc1ccccc1N=O`, the compound was called inactive.
On the same count and under the same terms, as for `CC(=O)CCCCn1c(=O)c2c(ncn2C)n(C)c1=O`, the entry is “inactive”; as for `CCOC(=O)c1ccc(OC(=O)CCCCCN=C(N)N)cc1`, “inactive”; as for `CCO[Si](CCCS)(OCC)OCC`, “inactive”.
In the case of `COC(=O)c1ccccc1C(=O)c1ccc(OCCN2CCCCC2)cc1`, the call was inactive.
Take `C=CC(OCC)OCC`: the outcome was inactive.
In the case of `CCOCCOC(=O)/C=C/c1ccc(OC)cc1`, the compound was called inactive.
Consider `CC(=O)Nc1ccc(S(=O)(=O)Cl)cc1`, for which the compound was called inactive.
Regarding `CC(C)C[C@H](NC(=O)CNC(=O)[C@H](Cc1ccc(O)cc1)NC(=O)[C@H](CO)NC(=O)[C@H](Cc1c[nH]c2ccccc12)NC(=O)[C@H](Cc1cnc[nH]1)NC(=O)[C@@H]1CCC(=O)N1)C(=O)N[C@@H](CCCN=C(N)N)C(=O)N1CCC[C@H]1C(=O)NCC(N)=O` (stereo in doubt), the compound was classed as inactive.
The same measure, in the same setting: next, `Cc1ccc2c(c1)OCC(=O)CO2`: “inactive”; `O=C(Nc1ccc(Cl)c(Cl)c1)C1CC1`: “inactive”.
Regarding `Cc1cc2cc3c(C)cc(=O)oc3c(C)c2o1`, the result was inactive.
Turning to `CCOc1cc([N+](=O)[O-])c(OCC)cc1N1CCOCC1`, the outcome was inactive.
For `Cc1cc(Cl)c(C)cc1Cl`, the compound was called inactive.
In the case of `CC1(CO)CN(c2ccccc2)NC1=O` (stereo not given), the result was inactive.
For `C=CCCCCCCCCCCCC`, the compound was called inactive.
Same read-out and setting: as for `Cc1ccccc1C(=O)Nc1ccc(C(=O)N2CCCC(N(C)C)c3ccccc32)cc1` (stereo not given), the entry is “inactive”; as for `CCCCCCCCC1CCC(=O)O1` (stereo not given), “inactive”.
On to `CC(=O)Nc1cccc(C)c1`, for which the compound was called inactive.
For the compound `O=C(NCCc1c[nH]c2ccccc12)c1cccnc1`, the compound was classed as inactive.
On the same count and under the same terms, as for `O=C1O[C@@H]2[C@@H](O)[C@H](O)O[C@@H]2[C@H]1O`, the entry is “inactive”; as for `Oc1ccccc1-c1nnco1`, “inactive”; as for `COC(=O)CCc1ccc(OCC(O)CNC(C)C)cc1` (stereo not given), “inactive”.
For the compound `C=C(C)C(=O)OCc1ccccc1`, the result was inactive.
In the case of `O=C(CCNNC(=O)c1ccncc1)NCc1ccccc1`, the result was inactive.
In the case of `Cc1cccc(C)c1OCC(C)N` (stereo not given), the compound was classed as inactive.
For `O=C(OCC(O)CO)c1ccccc1Nc1ccnc2c(C(F)(F)F)cccc12` (stereo not given), the outcome was inactive.
`COC(=O)C1CC(=O)C(C(=O)OC)CC1=O` (stereo not given): the activity change, negative = cytotoxicity is 1.03% [at 6.97 µM].
Regarding `Cc1ccc(S(=O)(=O)O)c(C)c1`, the call was inactive.
Regarding `CC(CC=O)CCCC(C)(C)O` (stereo not given), the compound was called inactive.
As for `CC(=C(CCOC(=O)C(C)C)SSC(CCOC(=O)C(C)C)=C(C)N(C=O)Cc1cnc(C)nc1N)N(C=O)Cc1cnc(C)nc1N`, the compound was called inactive.
Regarding `C=C(C)C1CCC(C)(O)CC1` (stereo not given), the call was inactive.
In the case of `CN(CCOc1ccc(NS(C)(=O)=O)cc1)CCc1ccc(NS(C)(=O)=O)cc1`, the result was inactive.
